Compounds with a hit are over-represented: about 1.6% of the library has one in this group of screens.
C8 TRAIL sens: sensitizes caspase-8 expressing cells to TRAIL; NB7+C8 cells + TRAIL, ATPlite viability luminescence; inhibition (viability loss, TRAIL sensitization), % at 10 µM; 1% of 360,000 active;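 active = compounds causing at least 50% loss of cell viability in the single-dose screen, relative to plate controls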
PPC-1+TRAIL kill: compounds killing PPC-1 cancer cells with TRAIL present (potentiator screen, no TRAIL-free arm) | PPC-1 cells + TRAIL, ATPLite viability luminescence | cell killing (% activity), % at 4 µM or 5 µM | 0.41% of 220,000 active;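 active = cell killing above 50% in the first pass at 4 µM, then a duplicate retest at 5 µM averaging 50% or more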;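 note: plate controls were cells with TRAIL plus DMSO for no effect and medium-only wells lacking cells for full effect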
STAT1 blocker: inhibitors of IFN-gamma induced STAT1 signaling; NIH 3T3 STAT1-luciferase reporter, luminescence; inhibition, % at 5.5 µM; AID 920; 0.35% of 200,000 active;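 active = inhibition above a set limit, the mean inhibition across all tested compounds plus 3 SD, cut at about 34% in these data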;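 note: 0% = IFN-gamma with DMSO and 100% = IFN-gamma with 300 µM nifuroxazide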
Platelet DG rel: modulates dense granule release in human platelets | 0.22% of 300,000 active | human platelet-rich plasma, SFLLRN dense granule ATP release, luminescence | inhibition, %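 (compounds screened at 7.5 µM in platelet-rich plasma)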;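 active = mean replicate score, as percent of positive control, at or above 50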
STAT3 inh-1: inhibitors of IL-6 induced STAT3 signaling; inhibition, % at 5.5 µM; AID 862; 0.89% of 190,000 active; U3A cells, IL-6 STAT3-luciferase reporter, luminescence; host cell line lacks STAT1;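 active = inhibition above the mean inhibition across all screened compounds plus 3 SD, cut at about 44% in these data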;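 note: 0% = DMSO only wells and 100% = 100 µM nifuroxazide control wells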
STAT3 inh-2: confirmation of STAT3 signaling inhibitors; shares compounds with STAT3 inh-1; 45% of 1,200 active; inhibition, % at 5.7 µM; U3A cells, IL-6 STAT3 luciferase reporter, luminescence; cell line lacks STAT1;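 active = inhibition above the hit cutoff computed for the primary STAT3 screen, cut at about 44% in these data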;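 note: 0% = IL-6 plus DMSO and 100% = IL-6 plus nifuroxazide control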
NFkB inh 2: inhibits NF-kappaB, counter-screen to STAT3 inhibitors; shares compounds with STAT3 inh-1; HEK293T NF-kB luciferase reporter, TNF-alpha induced; inhibition, % at 5.7 µM; 36% of 1,200 active;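 active = inhibition above the mean of solvent-only control wells plus 3 SD, cutoff set per campaign, cut at about 13% in these data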;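 note: 0% = TNF-alpha with DMSO and 100% = TNF-alpha with MG high control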
STAT1 inh 2: counter-screen for STAT3 inhibitors: STAT1 inhibition; AID 1317; 27% of 1,200 active; NIH 3T3 STAT1-luciferase reporter, IFN-gamma induced, luminescence; shares compounds with STAT3 inh-1; inhibition, % at 5.7 µM;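 active = inhibition above the mean plus 3 SD of solvent-only control wells, limit set per screening run, cut at about 16% in these data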;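 note: 0% = DMSO with IFN-gamma and 100% = nifuroxazide control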
The depositor's hits bear a star; x = not tested or not shown.

SMILES | C8 TRAIL sens | PPC-1+TRAIL kill | STAT1 blocker | Platelet DG rel | STAT3 inh-1 | STAT3 inh-2 | NFkB inh 2 | STAT1 inh 2
CCOC(=O)c1sc(NC(=O)c2cc3ccccc3o2)nc1C | 33 | 18 | -48 | 7 | 47* | 2 | -38 | -65
O=C(Nc1ccccc1)Nc1ccc(C(=O)N2CCCC2)cc1 | 69* | 41 | 30 | 58* | 45* | 23 | -7 | -24
C/C(=N/NC(=O)c1ccco1)c1cccc(NC(=O)c2ccc(C)s2)c1 | 26 | 25 | -7 | 2 | 26 | x | x | x
O=C(O)CCc1ccc(-c2ccc(Cl)cc2)o1 | 1 | -13 | 17 | -3 | 6 | x | x | x
O=C(O)/C=C/c1cnn(-c2ccccc2)c1 | -21 | 12 | 29 | -25 | 45* | 13 | -14 | -29
CN(C)CCCNc1nc2cc(-c3ccc4c(ccn4C)c3)sc2c(=O)n1C | -13 | x | x | x | x | x | x | x
COc1ccc(NC(=O)c2ocnc2C)cc1OC | -3 | 20 | 5 | 2 | 8 | x | x | x
O=C(NC1CCCCCCC1)c1cc(COc2ccc3ncccc3c2)on1 | 23 | 22 | 30 | -7 | 79* | 75* | 27* | 17*
CCCOc1ccc(C(=O)Nc2cccnc2)cc1 | 4 | x | x | 3 | x | x | x | x
Cc1nn(-c2ccccc2Cl)c(Cl)c1/C=N/Nc1cccc(C(=O)O)c1 | 78* | 40 | 21 | 5 | 51* | -7 | 61* | 46*
O=C(N/N=C/c1ccccc1Cl)c1n[nH]c2c1CCCC2 | 41 | 42 | -29 | 22 | 68* | 73* | 56* | 23*
Cc1cc(C(=O)CSc2nc(N)cc(=O)[nH]2)c(C)n1-c1ccc(OC(F)F)cc1 | 14 | 26 | 32 | -7 | 64* | 74* | 19* | 25*
CCOC(=O)c1ccc2nc(NC(=O)c3ccco3)sc2c1 | 27 | 12 | -13 | 29 | 54* | 7 | -26 | -107
CCOc1ccc(NC(=O)COC(=O)C2C3CC4OC(=O)C2C4C3)cc1 (centres undefined) | -20 | x | x | -2 | x | x | x | x
COc1ccc(CCNc2c(C)c(C)nc3ncnn23)cc1 | 11 | 20 | 24 | 2 | 82* | 85* | 32* | 26*
CCCOc1ccc(C(=O)Nc2ccc(N(C)C)cc2)cc1 | 43 | 22 | -21 | -4 | 47* | 30 | -15 | -42
CCOc1ccc2nc(NC(=O)c3ccoc3C)sc2c1 | 46 | 30 | 32 | 69* | 79* | 47* | 14* | -67
O=C(Nc1ccc2c(c1)C(=O)N(CC1CCCO1)C2=O)c1ccc(Cl)c(Cl)c1 (centres undefined) | -1 | 13 | -11 | -8 | 72* | 62* | 14* | -16
COc1ccccc1N=Nc1nc(-c2ccccc2)c(-c2ccccc2)[nH]1 | -5 | -2 | -10 | 3 | 0 | x | x | x
Cc1oc(-c2ccccc2F)nc1CS(=O)(=O)CC(=O)N1CCc2ccccc21 | 0 | 12 | -1 | x | 5 | x | x | x
Cc1nn(C)c(C)c1CN(C)S(=O)(=O)c1ccc2ccccc2c1 | 9 | 9 | 33 | x | 78* | 80* | 30* | 24*
Cc1ccc(-c2csc3nc[nH]c(=S)c23)cc1 | 11 | 25 | 0 | -3 | -3 | x | x | x
C[n+]1c2n(c3ccccc31)N=C(c1ccc(-c3ccccc3)cc1)CS2 | 33 | 13 | 29 | 19 | 66* | 33 | 3 | 29*
O=C(Nc1ccn(Cc2ccccc2F)n1)c1ccc(COc2ccccc2Cl)cc1 | 29 | 40 | -3 | -4 | 46* | 46* | 7 | 5
CCOCCn1c(=O)c2c(nc3n2CCCN3CCc2ccccc2)n(C)c1=O | 2 | x | x | -29 | x | x | x | x
SMILES | C8 TRAIL sens | PPC-1+TRAIL kill | STAT1 blocker | Platelet DG rel | STAT3 inh-1 | STAT3 inh-2 | NFkB inh 2 | STAT1 inh 2
Cc1noc(C)c1CSCC(=O)N1CCN(c2ccc(F)cc2)CC1 | -24 | 4 | 27 | -7 | 46* | 31 | 3 | 4
CC[n+]1c(C=C2C=C(C)OC(C)=C2)sc2ccccc21 | 29 | 40 | 29 | -1 | 84* | 85* | 27* | 4
CCOC(=O)Cc1csc(N/N=C/c2ccc(C(F)(F)F)cc2)n1 | 6 | 15 | 26 | -8 | 60* | 22 | 13* | -47
Cc1ccc(-c2cc(C(=O)NCCCN3CCOCC3)no2)cc1 | 2 | -5 | 12 | -2 | 56* | 8 | -15 | -14
Cc1ccc(F)cc1C(=O)N1CCCCC1c1cc(C(=O)Nc2cccc(C#N)c2)no1 (centres undefined) | 13 | x | x | x | x | x | x | x
Cc1cc(/C=C2\Cc3ccccc3C2=O)c(C)n1-c1ccccc1 | 71* | 23 | -4 | 8 | 71* | 23 | -15 | -100
CCC(=NCc1ccccc1)c1c(C(F)(F)F)[nH]n(-c2nc3ccccc3s2)c1=O | 5 | 21 | -13 | -1 | 28 | x | x | x
Cc1nnc(SCC(=O)Nc2cc(-c3cc(C)c(C)cc3C)nn2-c2ccccc2)s1 | -4 | 26 | 9 | 5 | -5 | x | x | x
O=C(C1CCN(S(=O)(=O)c2cccc3cccnc23)CC1)N1CCN(c2ccccn2)CC1 | 4 | -5 | 5 | -1 | 12 | x | x | x
CCOC(=O)C1=CCN(S(=O)(=O)c2ccccc2C)C1c1ccc(C)cc1 (centres undefined) | -6 | x | x | x | x | x | x | x
O=C(c1cc(COc2ccc3ncccc3c2)on1)N1CCCC(O)C1 (centres undefined) | 3 | -10 | 23 | -1 | 19 | x | x | x
Cc1ccc2[nH]c3c(N4CCN(Cc5ccc6c(c5)OCO6)CC4)ncnc3c2c1 | x | 20 | 31 | x | 54* | 33 | 15* | 17*
O=C(NC1CCN(Cc2ccccc2)CC1)c1ccc2c(c1)[nH]c(=O)n2Cc1ccc(F)cc1 | 34 | x | 9 | 6 | 47* | 51* | 17* | 8
Oc1cc(O)cc(-c2cc3ccc(O)cc3o2)c1 | 13 | x | x | 3 | x | x | x | x
COC(=O)c1ccc(-c2nc3ccccc3[nH]2)cc1 | 82* | 36 | -23 | 19 | 52* | 22 | -23 | -91
c1c2c(cc3sc(N4CCCCC4)nc13)OCO2 | 47* | 50 | 11 | 18 | 62* | 34 | -1 | -56
O=C(NCCCc1ccccc1)c1cccc(Br)c1 | 0 | x | x | 1 | x | x | x | x

High-throughput results: PubChem BioAssay, several laboratories
